The source of these data is the supplement of paper PMC10849652.

What all share (assay): log2 fold change, soluble protein after heating vs DMSO (PISA); higher = thermal stabilisation; K562 cells, 10 uM, 30 min; active = over 0.2 and 3.5 SD of the protein, either way, in both replicates (recomputed)
Compound in one experiment: CCCCN(Cc1ccc(C(=O)NO)cc1)C(=O)Nc1ccccc1 [Nexturastat A]
The method, boiled down:
(§1)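 K562 cells at 2×10^6 cells/mL were treated with 10 μM compound for 30 min. Aliquots were heated for 3 min across 48°C-58°C, pooled, and extracted in PBS with 0.5% NP-40 at 4°C; soluble protein was the supernatant after 21,000xg for 90 min. Soluble protein was quantified by TMTpro 16plex LC-MS/MS with channel sums equalised, and reported as log2 fold change in thermal stability against DMSO controls, with values from duplicates.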

Compound in experiment [1]: CCCc1cc(C)[nH]c(=O)c1CNC(=O)c1cc(-c2ccnc(N3CCN(C)CC3)c2)cc2c1cnn2C(C)C
The method, boiled down:
as §1

Compound in experiment [2]: CC[C@@H]1C(=O)N(C)c2cnc(Nc3ccc(C(=O)NC4CCN(C)CC4)cc3OC)nc2N1C1CCCC1
In outline:
as §1

Compound in the next experiment: CC[C@H](C)[C@@H](C(=O)N[C@@H]([C@@H](C)O)C(=O)N[C@@H](CC(C)C)C(=O)[C@]1(CO1)C)NC(=O)[C@H]([C@@H](C)CC)N(C)C(=O)C [epoxomicin]
In outline:
as §1

Compound in experiment [3]: CCn1cc(-c2ccnc3[nH]c(-c4cccc(CN(C)C)c4)cc23)c(-c2ccc(NC(=O)N(C)C)cc2)n1
The method, boiled down: as §1

Compound in experiment [4]: CN1C2=C(C3=C1C(=O)N(N=C3)CC4=CC(=CC=C4)N)SC(=C2)S(=O)C
In outline:
as §1

Compound in experiment [5]: CN1CCC(CNc2ccc3ncc(-c4cccc(OC(F)(F)F)c4)n3n2)CC1
The method, boiled down:
as §1

Compound in experiment [6]: CC1=C(C=C(C=C1)NC(=O)C2=CC(=CC=C2)C(C)(C)C#N)NC3=CC4=C(C=C3)N=CN(C4=O)C
In outline: as §1

Compound in experiment [7]: CC1=CC=C(C=C1)SC2=C3C=C(SC3=CN=C2)C(=O)N
The method, boiled down: as §1

Compound in experiment [8]: CC1=NC(=CC=C1)C2=C(N=C(N2)C(C)(C)C)C3=CC4=NC=CN=C4C=C3
The method, boiled down:
as §1

Compound in a further experiment: CCCS(=O)(=O)Nc1ccc(F)c(C(=O)c2c[nH]c3ncc(-c4ccc(Cl)cc4)cc23)c1F [vemurafenib]
In outline:
as §1

Compound in experiment [9]: CCCS(=O)(=O)Nc1ccc(F)c(C(=O)c2c[nH]c3ncc(Cl)cc23)c1F
In outline: as §1

Compound in another experiment: CCN(CC)Cc1ccc2cc(COC(=O)Nc3ccc(C(=O)NO)cc3)ccc2c1 [givinostat]
In outline:
as §1

Compound in a further experiment: CCN(CCCOc1ccc2c(Nc3cc(CC(=O)Nc4cccc(F)c4)[nH]n3)ncnc2c1)CCOP(=O)(O)O [barasertib]
In outline: as §1

Compound in the next experiment: CC[C@@H]1C(=O)N(C)c2cnc(Nc3ccc(C(=O)N[C@H]4CC[C@H](N5CCN(CC6CC6)CC5)CC4)cc3OC)nc2N1C(C)C [volasertib]
In outline:
as §1

Compound in experiment [10]: CC[C@H](C)N1C=C(C2=C(C=C(C=C21)C3=CN=C(C=C3)N4CCNCC4)C(=O)NCC5=C(C=C(NC5=O)C)C)C
In outline:
as §1

Compound in experiment [11]: CCn1c(C(=O)N(C2CC2)C2CC2)cc2c3c(ncn3C)c(Nc3cc(C)n(C)n3)nc21
The method, boiled down:
as §1

Compound in experiment [12]: CN(C)CC(=O)Nc1ccc2[nH]c(=O)c3ccccc3c2c1
In outline: as §1

Compound in the next experiment: CN(CCOC1=CC=C(C=C1)C[C@H]2C(=O)NC(=O)S2)C3=CC=CC=N3 (racemic) [rosiglitazone]
In outline: as §1

Compound in experiment [13]: CC1=C(C=C(C=C1)NC(=O)C2=CC(=CC=C2)N(C)C)NC(=O)C3=CC=C(C=C3)O
The method, boiled down:
as §1

About 7,900 targets were measured; listed, in parts, are those with a hit and a random draw of the rest. About 0.6% of all pairs of compound and target were hits. Unmarked numbers belong to inactive results.

UniProt Q9HCU9, sequence (Q9HCU9 whole entry, looked up): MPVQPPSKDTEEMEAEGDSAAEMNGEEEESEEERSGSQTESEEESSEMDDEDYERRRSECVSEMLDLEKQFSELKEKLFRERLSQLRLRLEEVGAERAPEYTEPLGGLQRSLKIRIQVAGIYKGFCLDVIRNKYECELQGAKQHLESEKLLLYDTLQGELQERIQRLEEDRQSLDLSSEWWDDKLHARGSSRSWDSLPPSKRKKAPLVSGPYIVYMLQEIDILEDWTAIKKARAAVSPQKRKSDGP
UniProt P54252, sequence (P54252 whole entry, looked up): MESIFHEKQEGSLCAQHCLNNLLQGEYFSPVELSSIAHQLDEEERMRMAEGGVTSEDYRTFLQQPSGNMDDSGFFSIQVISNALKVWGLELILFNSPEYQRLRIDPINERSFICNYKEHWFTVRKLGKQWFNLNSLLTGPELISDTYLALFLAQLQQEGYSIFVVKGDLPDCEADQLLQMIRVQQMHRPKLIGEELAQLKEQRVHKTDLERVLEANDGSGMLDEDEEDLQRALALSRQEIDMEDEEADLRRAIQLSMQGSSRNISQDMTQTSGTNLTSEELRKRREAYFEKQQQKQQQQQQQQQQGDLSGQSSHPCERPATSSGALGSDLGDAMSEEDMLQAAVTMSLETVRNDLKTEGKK
UniProt O75882, sequence (O75882 whole entry, looked up): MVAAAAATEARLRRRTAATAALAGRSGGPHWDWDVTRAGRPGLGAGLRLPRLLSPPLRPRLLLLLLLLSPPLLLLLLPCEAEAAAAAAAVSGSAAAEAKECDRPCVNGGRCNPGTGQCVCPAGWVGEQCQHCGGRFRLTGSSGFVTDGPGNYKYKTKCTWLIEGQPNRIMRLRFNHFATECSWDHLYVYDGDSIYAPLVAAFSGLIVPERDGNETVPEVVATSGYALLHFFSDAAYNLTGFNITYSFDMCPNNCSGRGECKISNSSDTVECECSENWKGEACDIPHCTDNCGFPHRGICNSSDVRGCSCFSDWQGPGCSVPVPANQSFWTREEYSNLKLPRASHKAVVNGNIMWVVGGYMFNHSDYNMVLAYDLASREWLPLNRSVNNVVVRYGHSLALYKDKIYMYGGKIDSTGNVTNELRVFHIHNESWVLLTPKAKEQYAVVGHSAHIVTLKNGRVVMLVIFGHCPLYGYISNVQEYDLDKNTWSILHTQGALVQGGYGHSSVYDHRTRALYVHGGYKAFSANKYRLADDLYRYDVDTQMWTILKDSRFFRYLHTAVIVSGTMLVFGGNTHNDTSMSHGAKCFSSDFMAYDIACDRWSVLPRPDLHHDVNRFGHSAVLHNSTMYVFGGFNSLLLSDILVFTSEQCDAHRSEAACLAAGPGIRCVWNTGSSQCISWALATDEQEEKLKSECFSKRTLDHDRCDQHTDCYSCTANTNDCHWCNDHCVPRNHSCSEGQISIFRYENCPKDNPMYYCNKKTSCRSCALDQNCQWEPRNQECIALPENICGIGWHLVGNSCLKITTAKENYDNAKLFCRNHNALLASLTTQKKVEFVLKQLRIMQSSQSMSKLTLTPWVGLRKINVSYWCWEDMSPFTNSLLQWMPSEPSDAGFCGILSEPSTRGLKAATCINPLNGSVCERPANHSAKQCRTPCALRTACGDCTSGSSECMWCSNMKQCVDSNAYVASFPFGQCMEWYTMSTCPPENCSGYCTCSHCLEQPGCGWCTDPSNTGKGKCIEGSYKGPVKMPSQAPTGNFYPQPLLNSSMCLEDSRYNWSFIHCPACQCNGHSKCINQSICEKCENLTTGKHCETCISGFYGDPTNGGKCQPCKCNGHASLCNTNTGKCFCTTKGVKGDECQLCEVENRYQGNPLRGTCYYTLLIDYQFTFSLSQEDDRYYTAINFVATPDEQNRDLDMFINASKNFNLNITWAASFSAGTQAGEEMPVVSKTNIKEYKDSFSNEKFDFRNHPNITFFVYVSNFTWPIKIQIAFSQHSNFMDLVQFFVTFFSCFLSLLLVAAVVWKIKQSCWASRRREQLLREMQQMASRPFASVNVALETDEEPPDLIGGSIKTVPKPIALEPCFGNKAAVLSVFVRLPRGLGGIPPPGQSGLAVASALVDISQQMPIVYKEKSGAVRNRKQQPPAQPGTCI
UniProt Q9UKU0, sequence (Q9UKU0 whole entry, looked up): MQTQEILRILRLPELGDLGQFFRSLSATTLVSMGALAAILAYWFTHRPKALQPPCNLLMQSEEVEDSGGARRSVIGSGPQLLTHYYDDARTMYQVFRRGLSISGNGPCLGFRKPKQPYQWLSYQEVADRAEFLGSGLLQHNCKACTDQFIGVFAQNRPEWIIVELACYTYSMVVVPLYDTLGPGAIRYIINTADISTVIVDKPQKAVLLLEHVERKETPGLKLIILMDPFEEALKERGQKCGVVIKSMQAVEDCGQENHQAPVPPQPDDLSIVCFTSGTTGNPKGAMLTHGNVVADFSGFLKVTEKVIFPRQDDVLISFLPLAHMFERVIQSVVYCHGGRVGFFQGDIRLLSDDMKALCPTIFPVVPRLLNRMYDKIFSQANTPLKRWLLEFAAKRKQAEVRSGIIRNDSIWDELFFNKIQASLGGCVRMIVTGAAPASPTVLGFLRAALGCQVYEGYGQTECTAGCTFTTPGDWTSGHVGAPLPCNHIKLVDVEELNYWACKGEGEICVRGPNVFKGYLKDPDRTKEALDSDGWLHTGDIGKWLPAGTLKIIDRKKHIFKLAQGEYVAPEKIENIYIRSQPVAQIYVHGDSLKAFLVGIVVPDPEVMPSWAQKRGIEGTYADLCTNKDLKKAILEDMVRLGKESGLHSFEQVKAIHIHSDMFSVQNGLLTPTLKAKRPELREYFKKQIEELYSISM
UniProt Q13825, sequence (Q13825 whole entry, looked up): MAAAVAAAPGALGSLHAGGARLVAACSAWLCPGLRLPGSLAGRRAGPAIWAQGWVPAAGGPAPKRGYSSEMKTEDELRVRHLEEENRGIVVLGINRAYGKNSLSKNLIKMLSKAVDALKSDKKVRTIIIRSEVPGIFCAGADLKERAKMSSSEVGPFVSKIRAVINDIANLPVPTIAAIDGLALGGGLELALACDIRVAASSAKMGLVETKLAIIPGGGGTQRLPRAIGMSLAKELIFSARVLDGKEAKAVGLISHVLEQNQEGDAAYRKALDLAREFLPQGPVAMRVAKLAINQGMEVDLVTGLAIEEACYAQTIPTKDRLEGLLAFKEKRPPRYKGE
UniProt P35612, sequence (P35612 whole entry, looked up): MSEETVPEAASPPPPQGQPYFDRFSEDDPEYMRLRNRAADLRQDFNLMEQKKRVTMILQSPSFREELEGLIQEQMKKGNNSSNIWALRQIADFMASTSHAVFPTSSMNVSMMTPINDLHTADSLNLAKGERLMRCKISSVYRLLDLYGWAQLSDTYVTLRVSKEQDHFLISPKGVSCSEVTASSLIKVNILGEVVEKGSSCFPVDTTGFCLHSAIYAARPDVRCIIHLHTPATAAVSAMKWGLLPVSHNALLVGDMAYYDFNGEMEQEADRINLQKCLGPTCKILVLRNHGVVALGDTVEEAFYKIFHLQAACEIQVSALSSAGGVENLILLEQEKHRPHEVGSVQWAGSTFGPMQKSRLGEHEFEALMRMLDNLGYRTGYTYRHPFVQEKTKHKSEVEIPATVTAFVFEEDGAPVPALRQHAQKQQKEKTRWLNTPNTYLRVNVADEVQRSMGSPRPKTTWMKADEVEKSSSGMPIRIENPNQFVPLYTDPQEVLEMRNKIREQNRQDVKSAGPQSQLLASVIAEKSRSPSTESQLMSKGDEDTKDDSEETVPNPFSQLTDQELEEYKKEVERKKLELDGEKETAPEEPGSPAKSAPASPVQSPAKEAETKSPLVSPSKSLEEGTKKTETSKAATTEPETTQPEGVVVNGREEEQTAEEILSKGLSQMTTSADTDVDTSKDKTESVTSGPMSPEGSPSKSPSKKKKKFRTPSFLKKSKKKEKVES
UniProt Q9BTE6, sequence (Q9BTE6 whole entry, looked up): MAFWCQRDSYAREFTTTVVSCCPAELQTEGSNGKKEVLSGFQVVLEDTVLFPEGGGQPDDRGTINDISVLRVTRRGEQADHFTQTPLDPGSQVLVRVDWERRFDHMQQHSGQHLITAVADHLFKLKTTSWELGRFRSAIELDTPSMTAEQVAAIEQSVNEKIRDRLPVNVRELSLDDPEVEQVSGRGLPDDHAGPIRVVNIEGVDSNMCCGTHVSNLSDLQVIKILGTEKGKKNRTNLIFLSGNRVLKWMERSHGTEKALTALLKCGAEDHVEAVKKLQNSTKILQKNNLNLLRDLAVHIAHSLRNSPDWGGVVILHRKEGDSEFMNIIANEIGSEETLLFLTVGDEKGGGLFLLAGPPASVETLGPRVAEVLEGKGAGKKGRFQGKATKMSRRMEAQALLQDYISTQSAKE
UniProt P42331, sequence (P42331 whole entry, looked up): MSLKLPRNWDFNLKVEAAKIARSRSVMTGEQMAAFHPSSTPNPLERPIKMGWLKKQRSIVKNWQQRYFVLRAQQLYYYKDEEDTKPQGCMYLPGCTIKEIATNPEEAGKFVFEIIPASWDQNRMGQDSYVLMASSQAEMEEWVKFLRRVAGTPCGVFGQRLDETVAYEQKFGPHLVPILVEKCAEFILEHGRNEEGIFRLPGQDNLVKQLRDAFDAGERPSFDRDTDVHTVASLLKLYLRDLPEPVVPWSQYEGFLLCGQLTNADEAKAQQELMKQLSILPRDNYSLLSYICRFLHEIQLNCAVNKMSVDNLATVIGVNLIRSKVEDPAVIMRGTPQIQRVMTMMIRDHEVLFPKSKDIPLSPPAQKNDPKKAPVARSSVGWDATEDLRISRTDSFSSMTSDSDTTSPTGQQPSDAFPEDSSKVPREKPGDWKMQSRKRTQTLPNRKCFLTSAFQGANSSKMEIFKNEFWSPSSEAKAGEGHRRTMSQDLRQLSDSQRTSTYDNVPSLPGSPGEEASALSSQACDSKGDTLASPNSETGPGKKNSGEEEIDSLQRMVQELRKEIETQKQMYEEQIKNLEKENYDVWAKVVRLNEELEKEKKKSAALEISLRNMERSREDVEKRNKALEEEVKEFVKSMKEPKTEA

Turning to BRMS1 (UniProt Q9HCU9), the log2 fold change with Nexturastat A is 0.512 (active); in [1], 0.137; in [2], -0.034; with epoxomicin, -0.018; in experiment [3], 0.144; in [4], -0.092. The log2 fold change in experiment [5] was -0.124.

Take ATRN (UniProt O75882): the log2 fold change was 0.037 in [6]; -0.034 in [7]; -0.061 in experiment [8]; -0.135 in the experiment with Nexturastat A; -0.026 with vemurafenib; 0.054 in experiment [9]. The log2 fold change in experiment [1] is -0.003; with givinostat, 0.026; in the experiment with barasertib it was -0.09; in experiment [2] it was 0.029; with volasertib, -0.094; in experiment [10], -0.019. In addition, the log2 fold change in the experiment with epoxomicin is 0.063; in [11], -0.1; in experiment [3], 0.004; in experiment [12] it was -0.01; with rosiglitazone it was -0.096; in experiment [4], 0.095. Also, the log2 fold change in experiment [5] was 0.121.

ATXN3 isoform 1 (UniProt P54252): the log2 fold change in [13] was -0.08; in experiment [7], 0.012; in [8], -0.043; in the experiment with vemurafenib, 0.005; in experiment [9], 0.04; in experiment [1] it was -0.016. Further, the log2 fold change was 0.02 with givinostat; 0.179 with barasertib; -0.371 in [2]; -0.401 (active) in the experiment with volasertib; 0.099 in [10]; 0.011 in [11]. The log2 fold change is -0.016 in experiment [3], -0.083 in experiment [12], -0.039 with rosiglitazone and -0.015 in experiment [5].

In the case of ARHGAP25 isoform 4 (UniProt P42331), the log2 fold change with Nexturastat A is 0.078; with vemurafenib, 0.086; in experiment [1] it was -0.052; with givinostat, 0.307; with barasertib, -0.018; in experiment [2], -0.031. Besides, the log2 fold change in experiment [10] was -0.031; in the experiment with epoxomicin, 0.083; in experiment [11], -0.103; in experiment [3] it was 0.072; in [12] it was 0.134; in the experiment with rosiglitazone, 0.088. The log2 fold change in [4] is 0.127; in [5] it was -0.221.

For the target ACSL6 isoform 1 (UniProt Q9UKU0), the log2 fold change was 0.075 in [6]; -0.014 in experiment [13]; 0.082 in the experiment with Nexturastat A; 0.17 with vemurafenib; 0.035 in experiment [1]; 0.04 with givinostat. The log2 fold change with barasertib was 0.133; in experiment [10], 0.08; in the experiment with epoxomicin, -0.159; in [11], 0.01; in experiment [3], -0.014; in experiment [12], 0.149. For the same target, the log2 fold change with rosiglitazone was -0.069; in experiment [4], -0.226; in experiment [5], -0.459 (active).

With ADD2 isoform 9 (UniProt P35612), the log2 fold change is 0.191 in [6]; 0.065 in [13]; -0.067 in experiment [7]; -0.114 in [9]; 0.079 in [1]; 0.047 with barasertib. The log2 fold change was -0.1 with volasertib and 0.196 with rosiglitazone.

Consider AUH (UniProt Q13825), for which the log2 fold change in experiment [13] is -0.007; in experiment [7], -0.107; in [8], 0.082; with vemurafenib, 0.091; in experiment [9], 0.008; in experiment [1], -0.185. For the same target, the log2 fold change with givinostat is 0.279; in the experiment with barasertib, 0.096; in experiment [2], 0.011; in the experiment with volasertib, 0.486 (active); in experiment [11] it was -0.129; in experiment [3], -0.094. The log2 fold change in [12] was 0.128; with rosiglitazone, 0.021; in experiment [4], -0.183; in experiment [5] it was 0.086.

Turning to APH1A (UniProt Q96BI3), the log2 fold change in [6] is -0.136; in [7], 0.091; in experiment [8] it was 0.042; in the experiment with vemurafenib, 0.237; in experiment [9], 0.121; in [1], -0.085. Besides, the log2 fold change in the experiment with givinostat was 0.021; with barasertib, 0.002; in [2], -0.023; in the experiment with volasertib it was 0.031; in experiment [10], 0.004; in [11], -0.019. Also, the log2 fold change was 0.026 in experiment [3]; 0.19 in [12]; -0.183 in the experiment with rosiglitazone; 0.034 in experiment [4]; 0.03 in experiment [5].

As to ABHD11 (UniProt Q8NFV4), the log2 fold change was -0.065 in experiment [13]; -0.004 in experiment [7]; 0.003 in [8]; -0.028 with Nexturastat A; 0.139 with vemurafenib; -0.011 in [9]. The log2 fold change in experiment [1] was 0.023; in the experiment with givinostat it was 0.02; with barasertib, 0.057; in experiment [2] it was -0.077; with volasertib it was -0.127; in experiment [10], -0.003. Also, the log2 fold change is 0.272 with epoxomicin; 0.045 in experiment [11]; 0.086 in experiment [3]; 0.007 in [12]; -0.016 with rosiglitazone; -0.033 in experiment [4]. Further, in experiment [5], the log2 fold change is -0.126.

Take AARSD1 (UniProt Q9BTE6): the log2 fold change was 0.044 in [7]; 0.278 in [8]; 0.206 in experiment [9]; 0.027 in experiment [1]; -0.285 in the experiment with givinostat; 0.119 with barasertib. Moreover, the log2 fold change in experiment [2] is -0.042; with volasertib, -0.227; in experiment [10], -0.121; in experiment [11] it was -0.046; with rosiglitazone, 0.085; in experiment [4], 0.283.
